# CHX counter = affects cycloheximide protein synthesis inhibition readout, counter-screen | cell reporter, cycloheximide protein synthesis inhibition counterscreen | max response, % | 12% of 300,000 active | AID 2314; in the data active means max response mostly above about 13%, no sharp cut-off; inactive means mostly below about 14%; further: read at 38.3 µM for the half of the compounds with a filed dose; 0% is about no effect
# LASV entry inh = Lassa virus entry inhibition | 1.2% of 300,000 active | Lassa virus pseudotype entry inhibition, cell reporter | Potency, µM (highest dose often 37.9 µM), for the others: at the top dose activity change, negative = inhibition, most hits filed as inhibitors; calls by dose curve; tested in HEK293 cells; further: potency means the concentration at half of the fitted maximal effect; on the % scale 0 is the no-effect control and ±100 the full control effect; nearly all actives have a fitted effect of over 50% in size
# Pf growth 48h = inhibits P. falciparum growth in the first generation, 48 h; Potency, µM (highest dose often 28.7 µM), without a hit: at the top dose activity change, negative = inhibition, hits mostly inhibitors; AID 504832; 5.9% of 310,000 active; P. falciparum luciferase growth in erythrocytes, 48 h; further: potency means the concentration at half of the fitted maximal effect; on the % scale 0 is the no-effect control and ±100 the full control effect
#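 Luciferase-expressing parasites in RBCs, 2% Hct / 0.1% parasitemia final; RPMI 1640 + 0.5% Albumax; 37 C, 5% CO2, one generation; luminescence read-out, lower signal = inhibition.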
# Shiga inhibitor = inhibitors of Shiga toxin in Vero cells. inhibition, % at 38.7 µM. 9.2% of 290,000 active. AID 2315. Vero cells, Shiga toxin protein synthesis inhibition reporter; in the data active means inhibition mostly above about 28%, no sharp cut-off; inactive means mostly below about 43%; further: 0% is about no effect
# Pf growth 96h = P. falciparum growth inhibition at 96 hour, primary screen for plastid delayed-death inhibitors; 6.9% of 320,000 active; Potency, µM (highest dose often 28.7 µM), inactives show at the top dose activity change, negative = inhibition, usual class: inhibitors; AID 504834; P. falciparum luciferase reporter growth, 96 h; further: potency means the concentration at half of the fitted maximal effect; on the % scale 0 is the no-effect control and ±100 the full control effect
#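 P. falciparum expressing integrated firefly luciferase grown in erythrocytes (2% hematocrit, 0.05% parasitemia final) with compounds for 96 hours at 37 C, 5% CO2. Growth inhibition read as loss of luminescence after adding luciferase detection reagent.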
# MARV entry inh = Marburg virus entry inhibition. Marburg virus pseudotyped entry inhibition, cell reporter. Potency, µM (highest dose often 37.8 µM), inactives show at the top dose activity change, negative = inhibition, most hits filed as inhibitors. 1.8% of 300,000 active; calls by dose curve; tested in HEK293 cells; further: potency means the concentration at half of the fitted maximal effect; on the % scale 0 is the no-effect control and ±100 the full control effect
# * marks the source's active call; other numbers are inactive results; i = inactive; ? = inconclusive; · = no result shown; ! = not active in a repeat; [ ] = another dose, or the depositor's remark. A selection: hits, their analogues and other compounds. The true share with any hit is near 19%. Unless noted, the call rests on the fitted dose curve; in most records, active means well fitted inhibition curve with a large enough effect; inconclusive means small, poorly fitted or top-dose-only effect, or another doubt; inactive means no such curve, though single readings can be large or run the other way.
SMILES,CHX counter,LASV entry inh,Pf growth 48h,Shiga inhibitor,Pf growth 96h,MARV entry inh
Cc1ccc(NS(=O)(=O)c2ccc3c(c2)C(=O)c2ccccc2C3=O)c(C)c1,-1.3,-7.4%,-11.6%,1.1,?,-0.8%
CC1(OC(=O)CCc2ccccc2)C(=O)C=C2C=C(c3ccc(C#N)cc3)N(CCc3c[nH]c4ccccc34)C=C2C1=O (stereo not given),-3.9,·,11.7µM*,-8.6,?,·
CCCCC(CC)CN=C(N)NC(N)=NCCCCCCN=C(N)NC(N)=NCC(CC)CCCC (stereo not given),·,·,0.233µM*,·,0.0657µM*!,·
CC(C)Oc1ccc(C(=O)Nc2ccc(-c3nc4ccccc4s3)cc2)cc1,·,5.6%[46.1 µM],·,·,·,19.8%[46.1 µM]
O=C(Cc1ccc(-c2ccccc2)cc1)NC1CCCC1,1.5,2.4%,-12.8%,-13.7,-2.4%,7.5%[46.1 µM]
Cc1ccccc1NC(=O)/C(C#N)=C/c1ccc[nH]1,29.5*,·,0.9%,25.9,11.7µM*,·
COc1ccccc1-c1nn(-c2ccccc2)cc1C(=O)NCC(c1ccco1)N1CCCC1 (stereo not given),·,·,?,·,14.7µM*,·
Cc1ccc(C)c(OCc2nc3ccccc3[nH]2)c1,42.9*,-14.0%[46.1 µM],i,88.2*,351.1%,?
Cc1ccc2nc3c(cc2c1)CC1(C(=O)N(C)C(=O)N(C)C1=O)C1CCCCN31 (stereo not given),18.6*,-6.5%,43.4%,68.6*,·,?
CCCCSc1nc2ccc(Nc3nc(N4CCOCC4)nc(N4CCOCC4)n3)cc2s1,-4.9,?,?,-13.1,?,?
O=C(C1CCC1)N1CCN(S(=O)(=O)c2ccc(F)cc2)CC1,·,-0.6%,12.0%,·,-10.3%,17.1%
COc1ccc(N=Cc2nc(-c3ccco3)oc2O)cc1,50.7*,23.1%,-12.6%,101.8*,8.8%,12.5%
C#CCn1c(C)cc(C)c(S(=O)(=O)c2ccccc2)c1=O,25.7*,9.6%,29.7%,100.4*,66.9%,4.7%[46.1 µM]
CCOc1ccc(N(C(C)C(=O)Nc2ccc(OC)cc2)S(C)(=O)=O)cc1 (stereo not given),-2.4,?,-3.3%,22.2,?,5.9%
CCC(=O)N1CC2(CC(c3cccc(NC(=O)COc4ccc(Cl)cc4)c3)=NO2)C[C@@H]1C(N)=O (stereo not given in full),-3.1,·,?,-14.9,?,·
Cc1cc(-c2ccc(N=Nc3c(S(=O)(=O)O)cc4cc(S(=O)(=O)O)cc(N)c4c3O)c(C)c2)ccc1N=Nc1c(S(=O)(=O)O)cc2cc(S(=O)(=O)O)cc(N)c2c1O,·,?,6.57µM*,·,9.53µM*,15.8µM*
CCN(CC)C(=O)C1CC(=O)OC1(C)C (stereo not given),0.3,-0.1%,9.0%,4.5,-0.6%,20.9%
O=c1cc2c(nn1Cc1ccc(F)cc1)-c1ccccc1CC2,-2.6,·,-13.0%,16.5,?,·
Cc1ccc(C)c(CSCC(=O)NCc2cccs2)c1,-2.5,-10.1%[46.1 µM],?,32.8,?,?
Cc1c(Cc2ccccc2)c(=O)oc2c(C)c(OCC(=O)N3CCC(C(=O)O)CC3)ccc12,1.0,·,2.0%,-9.0,?,·
O=C(CN(Cc1cccs1)C(=O)CNS(=O)(=O)c1ccc(Cl)cc1)NCc1ccco1,-3.0,4.2%,-15.0%,-23.1,·,-6.8%
Cc1ccc(C2CC(=O)C(C=NCCN3CCN(CC(=O)Nc4cc(C)cc(C)c4)CC3)=C(O)C2)cc1 (stereo not given),-2.7,·,-8.2%,45.0,?,·
Cn1nc(C(=O)Nc2ccc3c(c2)OCO3)c2ccccc2c1=O,5.5,·,34.6%,1.5,?,·
COc1ccc(OC)c(S(=O)(=O)N2CCN(c3c(C)cccc3C)CC2)c1,-1.7,·,?,-1.3,4.65µM*,·
Cc1nnsc1-c1nnc(SCC(=O)c2ccc(C#N)cc2)n1C1CC1,-3.2,·,-12.8%,-5.9,-0.1%,·
SMILES,CHX counter,LASV entry inh,Pf growth 48h,Shiga inhibitor,Pf growth 96h,MARV entry inh
Cc1cccnc1Nc1nc(-c2ccccn2)cs1,46.8*,7.08µM*,?,125.9*,·,?
Cc1ccccc1OCCn1cc(C(=O)c2ccco2)c2ccccc21,·,-7.9%[46.1 µM],·,·,·,?
Cn1cc2cccc([N+](=O)[O-])c2n1,-6.4,-4.4%[46.1 µM],?,-6.7,56.4%,9.8%[46.1 µM]
COc1ccc(C2CC(=O)c3c([nH]c(C(=O)OC4CCCCCC4)c3C)C2)cc1 (stereo not given),·,23.8%[46.1 µM],·,·,·,0.3%[46.1 µM]
O=C(C1=C[C@@H](C2CCCCC2)C[C@@H](OCc2ccc(CO)cc2)O1)N1CCN(Cc2ccccc2)CC1,-1.4,·,4.15µM*,-3.0,4.15µM*,·
C#CCOCCOCCOCCNc1nc(N2CCN(C(=O)CCCCCCCCCCNC(=O)Cn3cc(C[C@@H](C)O)nn3)CC2)nc(N2CCN(C(=O)CCCCCCCCCCNC(=O)Cn3cc(C[C@@H](C)O)nn3)CC2)n1,·,·,0.131µM*,·,0.0828µM*,·
C/C(=N\NC(=O)CSc1nc2ccccc2o1)c1cccc(O)c1,2.2,·,8.2%,17.6,22.2%,·
Cc1ccc(-c2nnn(CC(=O)NC3CCN(Cc4ccccc4)CC3)n2)cc1,7.7,5.7%,?,9.1,10.0%,?
O=C(Nc1ccc(OCc2ccccc2)cc1)Nc1ccccc1C(=O)NCCCN1CCOCC1,35.5*,17.3%[46.1 µM],?,48.3*,-21.4%,-1.5%[46.1 µM]
O=C(CSc1nc2ccccc2o1)N/N=C/c1ccc(O)c(O)c1,22.4*,·,54.6%,31.1*,88.3%,·
COc1ccc(-c2cc(C(=O)Nc3cc(C)on3)c3ccccc3n2)c(OC)c1,6.0,-8.8%,?,-21.8,76.9%,?
O=C(CSc1nc2ccccc2n1CCc1ccccc1)c1ccc(O)c(O)c1,12.3*,-13.3%,0.2%,16.3,?,1.1%
COc1ccc(C)cc1S(=O)(=O)N1CCCC(C(=O)N2CCN(c3ccccc3F)CC2)C1 (stereo not given),-2.0,?,10.4µM*,-1.9,?,?
O=C(NC(Cc1c[nH]c2ccccc12)C(=O)O)c1ccco1 (stereo not given),5.0,13.5%,·,-2.8,·,-4.2%
CC(C)=CCc1c(C)nc2ccccc2c1C(=O)O,3.0,13.8%,5.3%,-6.3,20.3%,22.5%
CCCCNC(=O)c1c(CSc2ccc(Cl)cc2)noc1C(=O)NCCC,·,·,-95.2%,·,?,·
COc1ccc(NC(=O)c2cnn(-c3ccccc3)c2C)cc1,36.0*,·,73.2%,·,225.2%,·
CCC(=O)N1CCc2cc(S(=O)(=O)NCCC(=O)Nc3cc(C)cc(C)c3)ccc21,-3.0,-5.8%,?,14.0,41.4%,3.4%
CCOC(=O)c1ccc(NC(=O)c2cc3c(C)nn(-c4ccccc4Cl)c3s2)s1,-1.3,9.7%,-4.5%,14.3,16.2%,3.3%
C=C(C)Cn1c(N2CCN(c3ccc(OC)cc3)CC2)nc2c1c(=O)n(C)c(=O)n2C,-3.0,?,-8.1%,-7.8,31.1%,?
CC(C)Oc1cccc(C(=O)NC2=NCCS2)c1,55.3*,-28.6%,346.6%,107.5*,?,-14.0%
CC(=O)c1ccc(N2CCN(C(=O)CCC(=O)Nc3ccc4nc(N5CCN(C)CC5)cc(C)c4c3)CC2)cc1,-0.6,11.1%[46.1 µM],9.28µM*,2.0,5.1%,?
